# Test results taken from PubChem BioAssay AID651946 (Broad Institute, 2012).
# Entries with a potency or affinity are not part of this list. Values without a mark were called inactive. The source made the active and inactive calls.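 Rule for the calls: active = toxic compound whose fitted half-effect dose of signal loss is at most twice its top tested dose; inconclusive = flat fit losing 30 to 70% signal, or poor fit; inactive = the rest.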
# Test: cytotoxicity in HeLa cells, dose response, cytotoxicity control, cell-based, plate reader, dry powder (AID 651946)
# Settings: HeLa viability, ATP luminescence (CellTiter-Glo), 48 h; series mostly up to 26 µM; activity change, negative = cytotoxicity: at the top concentration
SMILES,"activity change, negative = cytotoxicity",outcome
c1ccc(-n2cc(CSc3nnc(C4CCCC4)o3)nn2)cc1,0.271%,–
Fc1ccc(-c2nnc(SCc3cn(Cc4ccccc4)nn3)o2)cc1,3.95%,–
c1ccc(CSc2ncc(-c3ccccc3)o2)cc1,6.4%,–
c1ccc(-c2nnc(SCCN3CCN(c4ccccc4)CC3)o2)cc1,-6.89%,–
CC(C)c1nnc(SCc2ccccc2)o1,8.34%,–
O=S(Cc1cn(Cc2ccc(F)cc2)nn1)c1nnc(-c2ccc(Cl)cc2)o1 (stereo unspecified),-84.4%,–
FC(F)(F)c1ccc(CSc2nnc(-c3ccccc3)o2)cc1,4.35%,–
c1ccc(-c2nnc(SCCN3CCCC3)o2)cc1,-0.13%,–
Fc1ccc(Cn2cc(CSc3nnc(C4CCC4)o3)nn2)cc1,-6.56%,–
Cc1ccc(-c2nnc(SCc3ccccc3)o2)cc1,13.6%,–
CS(=O)(=O)c1ccc(-c2nnc(SCc3ccccc3)o2)cc1,-16.9%,–
COCCSc1nnc(-c2ccccc2)o1,6.23%,–
N#Cc1ccc(CSc2nnc(-c3ccccc3)o2)cc1,-5.77%,–
Fc1ccccc1CSc1nnc(-c2ccccc2)o1,0.588%,–
FC(F)(F)Oc1cccc(CSc2nnc(-c3ccccc3)o2)c1,2.07%,–
Clc1ccccc1CSc1nnc(-c2ccccc2)o1,7%,–
c1ccc(CSc2nnc(-c3cnco3)o2)cc1,6.24%,–
FC1(F)CCN(CCSc2nnc(-c3ccccc3)o2)CC1,0.895%,–

SMILES,"activity change, negative = cytotoxicity",outcome
Cc1cccc(CSc2nnc(-c3ccccc3)o2)c1,-5.41%,–
O=S(=O)(Cc1ccccc1)c1nnc(-c2ccccc2)o1,-6.44%,–
Cc1ccc(-c2nnc(SCc3ccccn3)o2)cc1,1.8%,–
Fc1cccc(-c2nnc(SCc3ccccc3)o2)c1,4.36%,–
c1ccc(-c2nnc(SC3CCCCC3)o2)cc1,7.66%,–
CC1(O)CN(CCSc2nnc(-c3ccccc3)o2)C1,-12.4%,–
Cc1cccc(-c2nnc(SCc3ccccc3)o2)c1,3.41%,–
Clc1ccc(CSc2nnc(-c3ccccc3)o2)cc1,-9.93%,–
FC(F)(F)Oc1ccc(CSc2nnc(-c3ccccc3)o2)cc1,13.6%,–
Fc1ccc(CSc2nnc(-c3ccccc3)o2)cc1,–,inactive
c1ccc(CSc2nnc(-c3ccccc3)s2)cc1,6.56%,–
FC(F)(F)Oc1ccc(-c2nnc(SCc3ccccc3)o2)cc1,9.74%,–
CSc1nnc(-c2ccccc2)o1,5.47% [at 120 µM],–
c1ccc(CSc2nnc(-c3ccco3)o2)cc1,9.18%,–
Fc1ccc(-c2nnc(SCc3ccccn3)o2)cc1,-15.3%,–
Fc1ccc(CSc2nnc(-c3ccncc3)o2)cc1,13.1%,–
c1ccc(-c2nnc(SCC3CC3)o2)cc1,1.63%,–
c1ccc(Cn2cc(CSc3nnc(-c4ccccc4)o3)nn2)cc1,-5.77%,–
